Source: PubChem
CYP2C9 inhib – blockers of cytochrome P450 2C9 activity – biochemical, luminescence, ADME assay, primary screen | CYP2C9 Supersomes, luciferin-H conversion | 96,000 tested, 20% active | P11712 | inhibition, % at 5 µM | AID 777, 2007;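 active means blocking of liver enzyme CYP2C9 beyond about 50% at 5 µM, limit read from the data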
CYP2C9 activ – human CYP2C9 activators, primary screen, biochemical, luminescence | recombinant CYP2C9, luciferin-H conversion; hits give high values; factor 1 = untreated enzyme, 0 = blocked | activation factor at 5 µM | 96,000 tested, 1.4% active | AID 1024, 2008;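 active means activation factor of 2 or more for CYP2C9 at a 5 µM dose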;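 further: 0 = sulfaphenazole-blocked wells and 1 = vehicle-only wells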
CYP2C19 act – human CYP2C19 activators, primary screen, biochemical, luminescence. Cytochrome P450 2C19 (Homo sapiens), P33261. recombinant CYP2C19, luciferin-H EGE luminescence; hits give high values; 0 = fully inhibited enzyme, 1 = untreated enzyme. activation factor at 5 µM. 96,000 tested, under 10 active. AID 1025, 2008;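 active means activation factor of at least 2 at 5 µM in the primary screen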;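 further: 0 = wells with 2.5 mM tranylcypromine and 1 = vehicle-only wells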
Target sequence (P33261 whole entry, looked up): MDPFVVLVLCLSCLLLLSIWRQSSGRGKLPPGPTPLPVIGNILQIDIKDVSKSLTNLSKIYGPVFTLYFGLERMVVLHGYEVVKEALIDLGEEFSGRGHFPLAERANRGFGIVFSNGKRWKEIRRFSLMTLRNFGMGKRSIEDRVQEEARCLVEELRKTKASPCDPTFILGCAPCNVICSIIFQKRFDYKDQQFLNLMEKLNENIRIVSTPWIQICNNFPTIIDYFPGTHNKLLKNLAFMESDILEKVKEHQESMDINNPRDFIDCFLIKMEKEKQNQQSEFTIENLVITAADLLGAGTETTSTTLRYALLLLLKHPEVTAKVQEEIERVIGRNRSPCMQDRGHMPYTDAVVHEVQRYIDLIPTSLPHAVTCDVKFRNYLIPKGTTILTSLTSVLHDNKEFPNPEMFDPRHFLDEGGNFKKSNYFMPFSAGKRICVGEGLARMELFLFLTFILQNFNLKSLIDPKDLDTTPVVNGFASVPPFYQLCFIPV
PLK1 kinase inh – human PLK1 kinase inhibitors, primary screen, biochemical, TR-FRET; Serine/threonine-protein kinase PLK1 (Homo sapiens), P53350; recombinant PLK1 kinase, TR-FRET peptide phosphorylation; inhibition, % at 10 µM; 97,000 tested, 0.53% active;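 active means inhibition of 50% or more in the single-concentration screen; inactive means inhibition below 50%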;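 further: 0% = DMSO max control and 100% = H-89 dihydrochloride min control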
CYP2C19 inh – blockers of cytochrome P450 2C19 activity – biochemical, luminescence, ADME assay, primary screen | CYP2C19 Supersomes, luciferin-H EGE luminescence, 30 min | 96,000 tested, 21% active | inhibition, % at 5 µM | AID 778, 2007 | P33261;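 active means CYP2C19 inhibition above a set limit at 5 µM in the primary screen, cut at about 50% in these data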;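 further: plate controls were negative control wells for no effect and 2.5 mM tranylcypromine positive control for full effect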
PLK1 PBD inh – Plk1 polo box domain binding inhibitors, primary screen, biochemical, fluorescence polarization; Plk1 PBD phosphopeptide binding; inhibition, %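 (tested at about 20 µM)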; 97,000 tested, 0.13% active; AID 693, 2007; in the data active means inhibition above about 34%, passing the limit was not always enough
An asterisk follows results filed as active. An excerpt weighted towards active compounds, which were near 28% of everything screened.

How did O=C(CSc1nc(-c2ccco2)cc(C(F)(F)F)n1)NC1CCCC1 do in these assays?
CYP2C9 inhib: 94.0*; CYP2C9 activ: 0.1; CYP2C19 act: 0.2; PLK1 kinase inh: 68.5*; CYP2C19 inh: 82.1*; PLK1 PBD inh: 17.6

Results for Cc1nnc(SCC2CCCO2)n1-c1ccccc1 (stereo not drawn) ?
CYP2C9 inhib: 2.7; CYP2C9 activ: 1; CYP2C19 act: 0.8; CYP2C19 inh: 17.6

What do the screens show for `CCNc1nc(Oc2ccc(Cl)cc2Cl)cc(C(F)(F)F)n1`?
CYP2C9 inhib: 62.9*; CYP2C9 activ: 0.4; CYP2C19 act: 1.1; PLK1 kinase inh: 1.6; CYP2C19 inh: -5.2; PLK1 PBD inh: -15.1

What do the screens show for `COC(=O)C1=NN(N=O)C2(CC(=O)N(c3cc(C)cc(C)c3)C2=O)C1` (stereo not drawn)?
CYP2C9 inhib: 10.6; CYP2C9 activ: 0.9; CYP2C19 act: 0.9; PLK1 kinase inh: -7.1; CYP2C19 inh: 6.0; PLK1 PBD inh: -11.0

How did COc1ccc(OC)c2[nH]c(=O)c(CCNC(=O)CC(C)C)cc12 do in these assays?
CYP2C9 inhib: -153.7; CYP2C9 activ: 2.5*; CYP2C19 act: 0.7; PLK1 kinase inh: -14.8; CYP2C19 inh: 32.1; PLK1 PBD inh: -10.7

Results for Cc1ccc(OC(=O)NC2CCS(=O)(=O)C2)cc1C (stereo not drawn) ?
CYP2C9 inhib: -5.6; CYP2C9 activ: 1.1; CYP2C19 act: 1; PLK1 kinase inh: 2.3; CYP2C19 inh: 1.4; PLK1 PBD inh: 4.8

What do the screens show for `CN(c1ccc(C(=O)NC2CC2)cc1)S(=O)(=O)c1ccccc1`?
CYP2C9 inhib: 70.4*; CYP2C9 activ: 0.3; CYP2C19 act: 0.5; PLK1 kinase inh: -11.8; CYP2C19 inh: 49.8; PLK1 PBD inh: 1.1

Results for CCOc1ccc(NC2=NCC(=O)N2CCc2ccccc2)cc1 ?
CYP2C9 inhib: 44.2; CYP2C9 activ: 0.6; CYP2C19 act: 0.3; PLK1 kinase inh: -5.6; CYP2C19 inh: 66.6*; PLK1 PBD inh: -2.2

How did CC(C)CNS(=O)(=O)c1ccc(CCC(=O)NCc2cccnc2)cc1 do in these assays?
CYP2C9 inhib: 31.9; CYP2C9 activ: 0.7; CYP2C19 act: 1; PLK1 kinase inh: -3.8; CYP2C19 inh: -0.1; PLK1 PBD inh: 27.4

How did Cc1ccc(NC(=O)N(Cc2ccco2)Cc2cc3cc(C)cc(C)c3nc2Cl)cc1 do in these assays?
CYP2C9 inhib: 50.2*; CYP2C9 activ: 0.5; CYP2C19 act: 0.8; PLK1 kinase inh: 3.6; CYP2C19 inh: 18.8; PLK1 PBD inh: -21.0

What do the screens show for `CCOC(=O)N1CCN(C(=O)c2ccccc2Oc2ccccc2)CC1`?
CYP2C9 inhib: 94.4*; CYP2C9 activ: 0.1; CYP2C19 act: 0.6; PLK1 kinase inh: -3.3; CYP2C19 inh: 42.4; PLK1 PBD inh: -15.9

How did Cn1c(C(=O)NCCCN2CCCCCC2)cc2c(=O)n(C)c3ccccc3c21 do in these assays?
CYP2C9 inhib: 6.6; CYP2C9 activ: 0.9; CYP2C19 act: 0.9; PLK1 kinase inh: 0.6; CYP2C19 inh: 11.0; PLK1 PBD inh: -13.0

Results for COc1cccc(-c2cc(C(=O)Nc3cccnc3)no2)c1 ?
CYP2C9 inhib: -5.1; CYP2C9 activ: 1.1; CYP2C19 act: 1; PLK1 kinase inh: 43.4; CYP2C19 inh: 3.3; PLK1 PBD inh: -19.4

How did CCOC(=O)C(Cc1c[nH]c2ccccc12)NC(=O)c1ccco1 (stereo not drawn) do in these assays?
CYP2C9 inhib: 72.2*; CYP2C9 activ: 0.3; CYP2C19 act: 0.2; PLK1 kinase inh: -16.6; CYP2C19 inh: 77.6*; PLK1 PBD inh: -6.2

Results for CC(C)(C)c1cc2cccnc2n1Cc1cccc(Cl)c1 ?
CYP2C9 inhib: 16.1; CYP2C9 activ: 0.8; CYP2C19 act: 0.5; PLK1 kinase inh: -13.1; CYP2C19 inh: 47.7; PLK1 PBD inh: -5.8

How did O=C(NCC1COc2ccccc2O1)C1CCC(CNc2c(N3CCCCC3)c(=O)c2=O)CC1 (stereo not drawn) do in these assays?
CYP2C9 inhib: 43.8; CYP2C9 activ: 0.6; CYP2C19 act: 0.7; PLK1 kinase inh: -8.4; CYP2C19 inh: 33.9; PLK1 PBD inh: 4.2

How did Cn1nc(OC(=O)Nc2ccccc2)cc1C(F)(F)F do in these assays?
CYP2C9 inhib: 2.0; CYP2C9 activ: 1; CYP2C19 act: 1; PLK1 kinase inh: -10.3; CYP2C19 inh: 0.9; PLK1 PBD inh: 7.6

What do the screens show for `COCCCn1c(SCc2nc3ccccc3c(=O)[nH]2)nc2ccccc2c1=O`?
CYP2C9 inhib: 66.6*; CYP2C9 activ: 0.3; CYP2C19 act: 0.6; PLK1 kinase inh: -10.0; CYP2C19 inh: 36.5; PLK1 PBD inh: -14.5

What do the screens show for `COc1ccc(CN2C(=O)[C@@H]3C(c4ccccc4Cl)=NO[C@@H]3C2=O)cc1`?
CYP2C9 inhib: 70.0*; CYP2C9 activ: 0.3; CYP2C19 act: 0.1; PLK1 kinase inh: -2.3; CYP2C19 inh: 86.8*; PLK1 PBD inh: 16.1

What do the screens show for `Cc1ccc2c(c1)sc[n+]2Cc1ccccc1`?
CYP2C9 inhib: 68.2*; CYP2C9 activ: 0.3; CYP2C19 act: 0.3; PLK1 kinase inh: -13.9; CYP2C19 inh: 65.7*; PLK1 PBD inh: -15.9

Results for Cc1cc(C(C)(C)C)oc1C(=O)N(CC(=O)NC1CCCC1)c1cccc(C(F)(F)F)c1 ?
CYP2C9 inhib: 21.7; CYP2C9 activ: 0.8; CYP2C19 act: 0.7; PLK1 kinase inh: -10.0; CYP2C19 inh: 32.5; PLK1 PBD inh: 29.0

Results for CC(C)CNC(=O)c1ccccc1-c1ccccc1C(=O)O ?
CYP2C9 inhib: -8.3; CYP2C9 activ: 1.1; CYP2C19 act: 1.1; PLK1 kinase inh: -6.8; CYP2C19 inh: -12.3; PLK1 PBD inh: -21.6

What do the screens show for `Fc1cccc(Oc2nc3ccccc3n3cccc23)c1`?
CYP2C9 inhib: -9.5; CYP2C9 activ: 1.1; CYP2C19 act: 1; PLK1 kinase inh: -7.6; CYP2C19 inh: 4.7; PLK1 PBD inh: -7.6

How did CCCc1[nH]nc2c1C(c1cccc(OC)c1)C(C#N)=C(N)O2 (stereo not drawn) do in these assays?
CYP2C9 inhib: 76.2*; CYP2C9 activ: 0.2; CYP2C19 act: 0.3; PLK1 kinase inh: 3.5; CYP2C19 inh: 72.9*; PLK1 PBD inh: -0.6

How did COc1ccc2[nH]cc(C(=O)CN3CCN(C/C=C/c4ccccc4)CC3)c2c1 do in these assays?
CYP2C9 inhib: 36.3; CYP2C9 activ: 0.6; CYP2C19 act: 1; PLK1 kinase inh: -2.5; CYP2C19 inh: 1.8; PLK1 PBD inh: 0.0

Results for COc1cccc(OC)c1C(=O)N1CCN(Cc2ccccc2C(F)(F)F)CC1 ?
CYP2C9 inhib: 90.9*; CYP2C9 activ: 0.1; CYP2C19 act: 0.1; PLK1 kinase inh: -9.6; CYP2C19 inh: 93.5*; PLK1 PBD inh: 5.7

What do the screens show for `COc1ccc(OC)c(S(=O)(=O)N2CCC(C(=O)NC(C)c3ccccc3)CC2)c1` (stereo not drawn)?
CYP2C9 inhib: -192.3; CYP2C9 activ: 2.9*; CYP2C19 act: 0.6; PLK1 kinase inh: -13.6; CYP2C19 inh: 39.4; PLK1 PBD inh: 13.1
